ugtP null kill = growth inhibition of ugtP-null S. aureus, primary screen, RN4220 ugtP deletion, OD600 | 16 h | growth inhibition, % (concentration not given with the values) | actives 0.54% (n = 330,000) | AID 1259309, 2017; in the data active = growth inhibition above about 68%;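 also: plate controls were untreated wells for no effect and antibiotic for full effect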
PfHsp40 rescue = rescue of yeast from PfHsp40 toxicity, primary screen, S. cerevisiae, ATP luminescence | AID 504582, 2011 | growth rescue, % at 12.5 µM | S. cerevisiae expressing PfHsp40, growth rescue | actives 0.68% (n = 340,000); in the data active = growth rescue above about 28%, passing the limit was not always enough;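 also: yeast W303a lacking pdr1 and pdr3 grown in galactose medium; growth measured after three days at 30 °C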
PrP UTR inh = inhibition of PrP 5' UTR reporter expression | cell-based PrP 5' UTR mRNA reporter, plate reader | inhibition, % (no concentration beside the values) | actives 0.35% (n = 340,000) | AID 488862, 2010; in the data active = inhibition above about 52%; also: 0 = median of the neutral control wells
Yp Topo-I inh = Yersinia pestis topoisomerase I inhibitors, primary screen, biochemical, cleavage product accumulation, plate reader, single point; actives 0.064% (n = 360,000); AID 504884, 2011; DNA topoisomerase I (Yersinia pestis CO92); activity, % at 10 µM; Y. pestis Topo-I cleavage product accumulation; in the data active = activity above about 50%, passing the limit was not always enough
Sa RN4220 lethal = growth inhibition of S. aureus RN4220, primary screen, OD600; 16 h; inhibition, % (concentration not given with the values); actives 0.33% (n = 330,000); in the data active = inhibition above about 85%;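 also: plate controls were untreated cells for no effect and reference antibiotic for full effect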
BJeLR viability = MLPCN primary cell-based screen for lethality selective to Ras in HRASV12 cells; BJeLR (HRASV12) viability, CellTiter-Glo ATP luminescence, 48 h; inhibition, % (test concentration not listed); actives 0.17% (n = 300,000); in the data active = inhibition above about 50%
The depositor's hits bear a star; ? = inconclusive; / = no result given; ! = a repeat was not active. Only some compounds are listed: those with a hit (about 1.4% of all), similar ones and a draw of the others.

SMILES | ugtP null kill | PfHsp40 rescue | PrP UTR inh | Yp Topo-I inh | Sa RN4220 lethal | BJeLR viability
CN1C(=O)SC(=Cc2ccccc2OCc2ccc(C(=O)O)cc2)C1=O | 8 | / | / | / | 21 | /
CC1CCC(C(C)C)C(OC(=O)CSc2nccc(=O)[nH]2)C1 (stereo not drawn) | -13 | 1 | -19 | -1 | 12 | -1
O=C1c2ccccc2C2=Nc3ccccc3SC(c3cccc(F)c3)C12 (stereo not drawn) | -2 | 281* | -15 | -22 | -6 | -13
C#CCOCCOCCOCCNc1nc(N2CCOCC2)nc(N2CCN(C(=O)CCCCCCCCCCNC(=O)C(CCC(=O)O)n3cc(CCCCCN)nn3)CC2)n1 (stereo not drawn) | 5 | / | / | / | 7 | /
c1cc(-c2cn(CC3CCC(C4CCC(Cn5cc(-c6ccsc6)nn5)O4)O3)nn2)cs1 (stereo not drawn) | 1 | / | / | / | 1 | /
O=[N+]([O-])c1ccc(O)c2cccnc12 | 7 | -1 | -24 | 10 | 1 | -1
COC(=O)C1=C(C)NC(=O)C1=Cc1cc(C)n(-c2cc(C)cc(C)c2)c1C | -5 | / | / | / | 6 | /
COc1ccc(S(=O)(=O)N(C)CC2Oc3ccc(NS(=O)(=O)c4cccs4)cc3C(=O)N(C(C)CO)CC2C)cc1 (stereo not drawn) | 2 | / | / | / | 3 | /
CCOC(=O)Cc1c(Sc2ccccc2)c2ccccc2n1C | 95* | 0 | -3 | 14 | -9 | -6
CC1CN(C(C)CO)C(=O)c2cccc(NS(=O)(=O)c3ccc(F)cc3)c2OC1CN(C)S(=O)(=O)c1cn(C)cn1 (stereo not drawn) | 4 | / | / | / | 3 | /
CCN(CC)c1ccc(/C=N/Nc2nc3ccccc3[nH]2)c(O)c1 | / | 158* | -4 | -16 | / | 60*
CCCCOc1ccc(C(=O)Oc2ccc(C)nc2)cc1 | -13 | 2 | -3 | 7 | -2 | 3
O=c1cc(O)c(-c2ccc(Cl)cc2)c(Cl)[nH]1 | 0 | 1 | -28 | 3 | 3 | 0
O=C(NNC(=O)c1cccc(Cl)c1)NNC(=O)c1cccc(Cl)c1 | 2 | 0 | -2 | -8 | 3 | /
CCC(C)(C)C1CCc2[nH]nc(C(=O)NC3CCCC3)c2C1 (stereo not drawn) | 0 | 0 | -1 | -5 | -2 | /
O=C(NCCCO)c1cc2ccccc2[nH]1 | -2 | 1 | -31 | 4 | 4 | 7
CC(C)=CCc1c(O)ccc(C(=O)Cc2ccccc2)c1O | 21 | 611* | -26 | -12 | -3 | 0
CN(C)S(=O)(=O)c1ccc2c(c1)nc(CCC(=O)NCc1ccc(Cl)cc1)n2C | 4 | 45* | 13 | 6 | 6 | -1
CN1CCN(CCCC(=O)c2ccc(C3CCCC3)cc2)CC1 | 85* | 0 | -34 | 0 | -3 | -4
CC(C)(C)OC(=O)NCCCCCc1nnc(SCc2ccccc2)o1 | 1 | 0 | -21 | 57* | 4 | -6
Clc1cccc(CON/C=N/c2ncnc3sccc23)c1 | / | 812* | -10 | 6 | / | 2
COc1ccc(Sc2nc(-c3ccccn3)ncc2OC)cc1 | 3 | ? | 2 | -7 | 1 | -1
O=C(/C=C/c1ccccc1)NC(NC(=S)Nc1cccc(Cl)c1)C(Cl)(Cl)Cl (stereo not drawn) | 45 | -2 | 79* | -3 | 50 | 1
O=C1C=C(c2ccc3ccccc3c2)CC(c2ccc(Cl)cc2)C1 (stereo not drawn) | -1 | / | / | / | -5 | /
CCOC(=O)C1=C(c2ccccc2)NC(N)=NC1c1ccc(OCc2ccc(Cl)cc2)c(OC)c1 (stereo not drawn) | 71 | 0 | -26 | 6 | 99* | 7
SMILES | ugtP null kill | PfHsp40 rescue | PrP UTR inh | Yp Topo-I inh | Sa RN4220 lethal | BJeLR viability
CC(C)(C)OC(=O)C[C@H]1C/C=C\C[C@H](CC(=O)NCCO)C(=O)N2CCC[C@@H]2COC1=O | / | 41* | -4 | -5 | / | /
O=C(NCC1CCCO1)c1cccc2c1C(=O)c1ccc(N3CCOCC3)cc1S2(=O)=O (stereo not drawn) | -1 | / | / | / | 1 | /
N=C1/C(=C/c2cccs2)C(=O)N=C2SN=C(SCc3ccccc3)N12 | 83* | -1 | 3 | -5 | 83 | 1
CCC(NC(=S)NCc1ccc(F)cc1)c1ccc(C(C)C)cc1 (stereo not drawn) | -21 | 472* | -23 | 30 | -5 | 1
O=C(COc1ccc2cc(Br)ccc2c1Br)N1CCOCC1 | -15 | 1 | -12 | 53* | 0 | /
COc1cc(C(=O)NCC(c2cccs2)N2CCOCC2)cc(Br)c1OCc1ccccc1 (stereo not drawn) | 12 | 132* | 1 | 24 | 8 | /
COc1cc([N+](=O)[O-])c2ncsc2c1 | 15 | -1 | -36 | 1 | 8 | 2
O=[N+]([O-])c1cc(Cl)c2cccnc2c1O | 100* | 142* | -21 | 4 | 99* | 6

From PubChem
